# Whole data set: some 2,900 compounds, median “NF-kB SEAP reporter activity, fold change vs agonist alone” near 0.99, cut for the highest 2% near 2.6. The sample as a whole holds a higher share of the highest values than the screen did.
# Key:
# [1] = test system: RAW-Dual; test: NF-kB SEAP reporter activity, fold change vs agonist alone; cytotoxicity flag (confluency mask): not cytotoxic; higher = enhanced NF-kB activity
# Summary of the method: (§1)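 After 50 nL of library stock was delivered by pin tool to RAW-Dual macrophages (50,000 cells/well, DMEM, 384-well plates), a PRR agonist was added 1 h later and the plates were kept at 37 °C, 5% CO2. Twenty hours later, IRF was read from supernatant by QuantiLuc luminescence and NF-κB by QuantiBlue absorbance at 620 nm. Reporter activity is stated as fold change over agonist-alone wells. Wells with IncuCyte confluency under 70% of agonist controls in both mask sets were counted as cytotoxic.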
# [2] = test system: RAW-Dual; test: NF-kB SEAP reporter activity, fold change vs agonist alone; higher = enhanced NF-kB activity
# Summary of the method: as §1
# [3] = test system: RAW-Dual; test: NF-kB SEAP reporter activity, fold change vs agonist alone; cytotoxicity flag (confluency mask): cytotoxic (confluency <70% of control); higher = enhanced NF-kB activity
# Summary of the method: as §1
# [4] = agonist: ODN 1826 (TLR9) 0.5 ug/mL
# [5] = agonist: Pam2CSK4 (TLR2/6) 0.1 ug/mL
# [6] = agonist: Pam3CSK4 (TLR2/1) 0.1 ug/mL
# [7] = library stock concentration (final ~1000-fold dilution): 10 mM, cytotoxicity flag (confluency mask): not cytotoxic, agonist: MPLA (TLR4) […]
# [8] = library stock concentration (final ~1000-fold dilution): 10 mM, cytotoxicity flag (confluency mask): not cytotoxic, agonist: Imiquimod (TLR7) […]
# [9] = library stock concentration (final ~1000-fold dilution): 10 mM, cytotoxicity flag (confluency mask): cytotoxic (confluency <70% of control), agonist: Imiquimod (TLR7) […]
# [10] = library stock concentration (final ~1000-fold dilution): 10 mM, cytotoxicity flag (confluency mask): cytotoxic (confluency <70% of control), agonist: MPLA (TLR4) […]
smiles,measurement,setting,value
COc1cc2ncnc(Nc3ccc(F)c(Cl)c3)c2cc1OCCCN1CCOCC1.Cl (library stock concentration (final ~1000-fold dilution): 10 mM),NF-kB SEAP reporter activity,[1]; agonist: LPS (TLR4) 0.1 ug/mL,1.23
same,NF-kB SEAP reporter activity,[1]; [4],0.277
same,NF-kB SEAP reporter activity,[1]; [5],0.967
same,NF-kB SEAP reporter activity,[1]; [6],0.737
COc1cc2ncnc(Nc3ccc(F)c(Cl)c3)c2cc1OCCCN1CCOCC1.Cl,NF-kB SEAP reporter activity,[2]; [7],1.29
CN1CCN(Cc2ccc(Nc3ncc(Cl)c(Nc4ccccc4S(=O)(=O)N(C)C)n3)cc2)CC1 (library stock concentration (final ~1000-fold dilution): 2 mM),NF-kB SEAP reporter activity,[3]; agonist: LPS (TLR4) 0.1 ug/mL,0.331
same,NF-kB SEAP reporter activity,[3]; [4],1.3
same,NF-kB SEAP reporter activity,[3]; [5],0.245
same,NF-kB SEAP reporter activity,[3]; [6],1.08
Nc1nc(Nc2ccc(S(N)(=O)=O)cc2)nn1C(=O)c1c(F)cccc1F (library stock concentration (final ~1000-fold dilution): 10 mM),NF-kB SEAP reporter activity,[3]; agonist: LPS (TLR4) 0.1 ug/mL,0.637
same,NF-kB SEAP reporter activity,[3]; [4],1.29
same,NF-kB SEAP reporter activity,[3]; [5],0.632
same,NF-kB SEAP reporter activity,[3]; [6],0.864
CN1C(=O)c2sccc2N(C)c2nc(Nc3ccc(S(N)(=O)=O)cc3)ncc21 (library stock concentration (final ~1000-fold dilution): 10 mM),NF-kB SEAP reporter activity,[1]; agonist: LPS (TLR4) 0.1 ug/mL,5.75
same,NF-kB SEAP reporter activity,[1]; [4],3.02
same,NF-kB SEAP reporter activity,[1]; [5],1.22
same,NF-kB SEAP reporter activity,[1]; [6],2.56
CN1CCN(Cc2ccc(Nc3ncc(Cl)c(Nc4ccccc4S(=O)(=O)N(C)C)n3)cc2)CC1,NF-kB SEAP reporter activity,"[2]; library stock concentration (final ~1000-fold dilution): 2 mM, cytotoxicity flag (confluency mask): cytotoxic (confluency <70% of control), agonist: Imiquimod (TLR7) […]",1.37
same,NF-kB SEAP reporter activity,"[2]; library stock concentration (final ~1000-fold dilution): 2 mM, cytotoxicity flag (confluency mask): cytotoxic (confluency <70% of control), agonist: MPLA (TLR4) […]",0.961
CN1C(=O)c2sccc2N(C)c2nc(Nc3ccc(S(N)(=O)=O)cc3)ncc21,NF-kB SEAP reporter activity,[2]; [8],1.86
same,NF-kB SEAP reporter activity,[2]; [7],2.45
Nc1nc(Nc2ccc(S(N)(=O)=O)cc2)nn1C(=O)c1c(F)cccc1F,NF-kB SEAP reporter activity,[2]; [9],1.97
same,NF-kB SEAP reporter activity,[2]; [10],1.36
COC(=O)c1ccc(O)c(O)c1 (library stock concentration (final ~1000-fold dilution): 10 mM),NF-kB SEAP reporter activity,[1]; agonist: LPS (TLR4) 0.1 ug/mL,0.81
same,NF-kB SEAP reporter activity,[1]; [4],0.654
same,NF-kB SEAP reporter activity,[1]; [5],0.603
same,NF-kB SEAP reporter activity,[1]; [6],0.553
COC(=O)c1ccc(O)c(O)c1,NF-kB SEAP reporter activity,[2]; [8],0.731
same,NF-kB SEAP reporter activity,[2]; [7],1.17
Cn1cc(C2=C(c3cccc(N)c3)C(=O)NC2=O)c2ccccc21 (library stock concentration (final ~1000-fold dilution): 10 mM),NF-kB SEAP reporter activity,[1]; agonist: LPS (TLR4) 0.1 ug/mL,1.83
same,NF-kB SEAP reporter activity,[1]; [4],2.18
same,NF-kB SEAP reporter activity,[1]; [5],1.59
same,NF-kB SEAP reporter activity,[1]; [6],2.2
CS(=O)(=O)O.Cn1cc(C2=C(c3cn(CCCSC(=N)N)c4ccccc34)C(=O)NC2=O)c2ccccc21 (library stock concentration (final ~1000-fold dilution): 10 mM),NF-kB SEAP reporter activity,[3]; agonist: LPS (TLR4) 0.1 ug/mL,0.173
same,NF-kB SEAP reporter activity,[3]; [4],0.185
same,NF-kB SEAP reporter activity,[3]; [5],0.0599
same,NF-kB SEAP reporter activity,[3]; [6],0.138
Cn1cc(C2=C(c3ccc(Cl)cc3Cl)C(=O)NC2=O)c2ccccc21 (library stock concentration (final ~1000-fold dilution): 10 mM),NF-kB SEAP reporter activity,[1]; agonist: LPS (TLR4) 0.1 ug/mL,3.23
same,NF-kB SEAP reporter activity,[1]; [4],2.04
same,NF-kB SEAP reporter activity,[1]; [5],1.49
same,NF-kB SEAP reporter activity,[1]; [6],2.34
CS(=O)(=O)O.Cn1cc(C2=C(c3cn(CCCSC(=N)N)c4ccccc34)C(=O)NC2=O)c2ccccc21,NF-kB SEAP reporter activity,[2]; [9],0.13
same,NF-kB SEAP reporter activity,[2]; [10],0.222
Cn1cc(C2=C(c3cccc(N)c3)C(=O)NC2=O)c2ccccc21,NF-kB SEAP reporter activity,[2]; [8],1.55
same,NF-kB SEAP reporter activity,[2]; [7],1.7
Cn1cc(C2=C(c3ccc(Cl)cc3Cl)C(=O)NC2=O)c2ccccc21,NF-kB SEAP reporter activity,[2]; [8],1.58
same,NF-kB SEAP reporter activity,[2]; [7],1.99
COc1cc2c3cc1Oc1c(OC)c(OC)cc4c1C(Cc1ccc(O)c(c1)Oc1ccc(cc1)CC3N(C)CC2)N(C)CC4.Cl.Cl (centres undefined),NF-kB SEAP reporter activity,[2]; [8],0.379
same,NF-kB SEAP reporter activity,[2]; [7],1.37
COc1cc2c3cc1Oc1c(OC)c(OC)cc4c1C(Cc1ccc(O)c(c1)Oc1ccc(cc1)CC3N(C)CC2)N(C)CC4.Cl.Cl (centres undefined) (library stock concentration (final ~1000-fold dilution): 10 mM),NF-kB SEAP reporter activity,[1]; agonist: LPS (TLR4) 0.1 ug/mL,1.44
same,NF-kB SEAP reporter activity,[1]; [4],0.2
same,NF-kB SEAP reporter activity,[1]; [5],1.08
same,NF-kB SEAP reporter activity,[1]; [6],1.19
CC1(C)SC2C(NC(=O)C(N)c3ccccc3)C(=O)N2C1C(=O)OCOC(=O)C1N2C(=O)CC2S(=O)(=O)C1(C)C (centres undefined) (library stock concentration (final ~1000-fold dilution): 10 mM),NF-kB SEAP reporter activity,[1]; agonist: LPS (TLR4) 0.1 ug/mL,1.06
same,NF-kB SEAP reporter activity,[1]; [4],0.886
same,NF-kB SEAP reporter activity,[1]; [5],1.16
same,NF-kB SEAP reporter activity,[1]; [6],0.993
CC1(C)SC2C(NC(=O)C(N)c3ccccc3)C(=O)N2C1C(=O)OCOC(=O)C1N2C(=O)CC2S(=O)(=O)C1(C)C (centres undefined),NF-kB SEAP reporter activity,[2]; [7],1.07
CC(Oc1ccc2c(c1)OCCn1cc(-c3ncnn3C(C)C)nc1-2)C(N)=O (centres undefined) (library stock concentration (final ~1000-fold dilution): 10 mM),NF-kB SEAP reporter activity,[1]; agonist: LPS (TLR4) 0.1 ug/mL,2.07
same,NF-kB SEAP reporter activity,[1]; [4],1.1
same,NF-kB SEAP reporter activity,[1]; [5],0.894
same,NF-kB SEAP reporter activity,[1]; [6],1.41
Cc1nc(-c2cn3c(n2)-c2ccc(-c4cnn(C(C)(C)C(N)=O)c4)cc2OCC3)n(C(C)C)n1,NF-kB SEAP reporter activity,[2]; [8],0.619
same,NF-kB SEAP reporter activity,[2]; [7],1.84
Cc1nc(-c2cn3c(n2)-c2ccc(-c4cnn(C(C)(C)C(N)=O)c4)cc2OCC3)n(C(C)C)n1 (library stock concentration (final ~1000-fold dilution): 10 mM),NF-kB SEAP reporter activity,[1]; agonist: LPS (TLR4) 0.1 ug/mL,2.74
same,NF-kB SEAP reporter activity,[1]; [4],1.31
same,NF-kB SEAP reporter activity,[1]; [5],0.996
same,NF-kB SEAP reporter activity,[1]; [6],1.15
CC(Oc1ccc2c(c1)OCCn1cc(-c3ncnn3C(C)C)nc1-2)C(N)=O (centres undefined),NF-kB SEAP reporter activity,[2]; [8],0.585
same,NF-kB SEAP reporter activity,[2]; [7],1.4
OCC1OC(c2ccc(F)c(Cc3cc4ccccc4s3)c2)C(O)C(O)C1O (centres undefined) (library stock concentration (final ~1000-fold dilution): 10 mM),NF-kB SEAP reporter activity,[1]; agonist: LPS (TLR4) 0.1 ug/mL,1.07
same,NF-kB SEAP reporter activity,[1]; [4],0.948
same,NF-kB SEAP reporter activity,[1]; [5],1.15
same,NF-kB SEAP reporter activity,[1]; [6],1.17
OCC1OC(c2ccc(F)c(Cc3cc4ccccc4s3)c2)C(O)C(O)C1O (centres undefined),NF-kB SEAP reporter activity,[2]; [8],1.06
same,NF-kB SEAP reporter activity,[2]; [7],1.04
Nc1ccn(C2CSC(CO)O2)c(=O)n1 (centres undefined),NF-kB SEAP reporter activity,[2]; [8],0.893
same,NF-kB SEAP reporter activity,[2]; [7],1.04
Nc1ccn(C2CSC(CO)O2)c(=O)n1 (centres undefined) (library stock concentration (final ~1000-fold dilution): 10 mM),NF-kB SEAP reporter activity,[1]; agonist: LPS (TLR4) 0.1 ug/mL,0.862
same,NF-kB SEAP reporter activity,[1]; [4],1.03
same,NF-kB SEAP reporter activity,[1]; [5],0.999
same,NF-kB SEAP reporter activity,[1]; [6],1.11
COC1CCC(N2C(=O)CNc3ncc(-c4ccc(C(C)(C)O)nc4)nc32)CC1 (centres undefined),NF-kB SEAP reporter activity,[2]; [8],0.711
same,NF-kB SEAP reporter activity,[2]; [7],0.53
COC1CCC(N2C(=O)CNc3ncc(-c4ccc(C(C)(C)O)nc4)nc32)CC1 (centres undefined) (library stock concentration (final ~1000-fold dilution): 10 mM),NF-kB SEAP reporter activity,[1]; agonist: LPS (TLR4) 0.1 ug/mL,0.463
same,NF-kB SEAP reporter activity,[1]; [4],0.349
same,NF-kB SEAP reporter activity,[1]; [5],0.719
same,NF-kB SEAP reporter activity,[1]; [6],0.458
CC(NC(=O)C(=O)Nc1ccccc1C(C)(C)C)C(=O)NC(CC(=O)O)C(=O)COc1c(F)c(F)cc(F)c1F (centres undefined),NF-kB SEAP reporter activity,[2]; [8],1.15
same,NF-kB SEAP reporter activity,[2]; [7],0.848
CC(NC(=O)C(=O)Nc1ccccc1C(C)(C)C)C(=O)NC(CC(=O)O)C(=O)COc1c(F)c(F)cc(F)c1F (centres undefined) (library stock concentration (final ~1000-fold dilution): 10 mM),NF-kB SEAP reporter activity,[1]; agonist: LPS (TLR4) 0.1 ug/mL,0.607
same,NF-kB SEAP reporter activity,[1]; [4],1.25
same,NF-kB SEAP reporter activity,[1]; [5],0.912
same,NF-kB SEAP reporter activity,[1]; [6],1.17
